Composite z-score and z-score data for 6 compounds are collected here from PubChem BioAssay.

The nature of experiment [1]: small molecules captured by biotinylated probe aFSTL3 – biochemical, small-molecule microarray, fluorescence 635/667, stem cell growth factor project, primary screen (AID 1064).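 Further: measures binding of the biotinylated anti-FSTL3 antibody to printed compounds.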 The settings on record: higher = more signal.
Experiment [2] can be described thus: binders from COS7 lysate, DM2A8 probe, primary screen, torsin A project, cell lysate, small-molecule microarray, fluorescence 635/667 (AID 1065). The settings on record: higher = more signal, COS7 lysate expressing mutant human TOR1A.
Experiment [3] in a line: small molecules captured by biotinylated probe aFGF2 – biochemical, small-molecule microarray, fluorescence 635/667, stem cell growth factor project, primary screen (AID 1067).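 Further: measures binding of biotinylated aFGF2 protein to printed compounds on slides; z-score merges feature fluorescence and signal-to-noise across triplicate slides.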 The following applies: higher = more signal.
Experiment [4] can be described thus: small molecules captured by biotinylated probe aFGF10 – biochemical, small-molecule microarray, fluorescence 635/667, stem cell growth factor project, primary screen (AID 1071).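 Further: score merges 667 nm spot intensity and signal to noise from triplicate slides.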 The following applies: higher = more signal.
For experiment [5], the target named is Neurogenic locus notch homolog protein 2 (Homo sapiens) (UniProt Q04721). As to the kind of experiment: small molecules binding Notch2 protein – biochemical, small-molecule microarray, 635 nm fluorescence, stem cell growth factors, primary screen (AID 1073). The settings on record: higher = more signal.
The target of experiment [6] is Pro-neuregulin-1, membrane-bound isoform (Homo sapiens) (UniProt Q02297). Briefly: small molecules binding neuregulin-1 protein – biochemical, small-molecule microarray, fluorescence 635/667, psychiatric disease protein project, primary screen (AID 1075).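 Further: score combines 667 nm spot fluorescence with signal to noise.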 The settings on record: NRG1 binding, 635 nm fluorescence, higher = more signal.
Sequence of Pro-neuregulin-1, membrane-bound isoform (Homo sapiens) (Q02297 whole entry, looked up, the tested form may be a part, canonical isoform): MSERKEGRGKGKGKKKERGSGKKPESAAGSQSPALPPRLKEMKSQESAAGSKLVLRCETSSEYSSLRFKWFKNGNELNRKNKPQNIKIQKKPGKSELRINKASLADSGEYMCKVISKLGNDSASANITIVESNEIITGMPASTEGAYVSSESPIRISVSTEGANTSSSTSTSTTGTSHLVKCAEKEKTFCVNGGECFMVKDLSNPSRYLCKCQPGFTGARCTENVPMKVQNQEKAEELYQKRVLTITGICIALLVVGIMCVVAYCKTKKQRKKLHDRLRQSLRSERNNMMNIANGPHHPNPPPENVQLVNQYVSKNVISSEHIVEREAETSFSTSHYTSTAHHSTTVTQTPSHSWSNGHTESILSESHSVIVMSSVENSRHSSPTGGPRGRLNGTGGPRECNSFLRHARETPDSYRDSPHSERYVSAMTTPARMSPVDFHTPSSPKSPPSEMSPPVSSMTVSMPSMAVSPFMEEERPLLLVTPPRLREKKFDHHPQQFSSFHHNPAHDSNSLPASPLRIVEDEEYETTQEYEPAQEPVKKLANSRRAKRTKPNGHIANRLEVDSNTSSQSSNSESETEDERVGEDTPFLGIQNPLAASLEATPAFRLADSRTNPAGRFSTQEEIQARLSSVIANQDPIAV
Experiment [7] relates to Neuregulin-1 EGF-like domain. As to the kind of experiment: small molecules binding NRG1 EGF domain – biochemical, small-molecule microarray, 635 nm fluorescence, primary screen (AID 1081).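 Further: binding of the protein to compounds printed on small-molecule microarray slides.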 The settings on record: higher = more signal.
A short description of experiment [8]: FRG1 expression reporter modulators in myotubes – cell-based, C2C12 myotubes, firefly/Renilla luciferase, luminescence, FRG1 inhibition for FSHD, primary screen (AID 1084). The following applies: FRG1 promoter luciferase, higher = more signal, called active from +8 up or from −8 down.
The nature of experiment [9]: small molecules captured by biotinylated probe aFST – biochemical, small-molecule microarray, fluorescence 635/667, stem cell growth factor project, primary screen (AID 1086).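 Further: score merges 667 nm fluorescence with signal-to-noise of each printed compound spot.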 The following applies: higher = more signal.
A short description of experiment [10]: binders of probe aHhip on microarray, primary screen, stem cell growth factor project, biochemical, small-molecule microarray, fluorescence 635/667 (AID 1087).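 Further: score merges spot fluorescence at 667nm with spot signal to noise ratio.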 The following applies: higher = more signal.
Experiment [11] has as its system PRMT1 (protein arginine N-methyltransferase 1). As to the kind of experiment: small molecules binding arginine methyltransferase PRMT1 – biochemical, small-molecule microarray, 635 nm fluorescence, primary screen (AID 1088).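 Further: binding of Prmt1 protein to compounds spotted on small-molecule microarray slides.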 The settings on record: higher = more signal.
Experiment [12] can be described thus: growth effects on S. cerevisiae YJM789 – YJM789 clinical isolate, OD600, 24 h, basal, primary screen (AID 1089).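 Further: growth of clinical yeast isolate S. cerevisiae YJM 789 seeded 1000 cells per well; test concentration not given here.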 The following applies: higher = more signal, called active from +8 up or from −8 down.
A short description of experiment [13]: S. pombe growth modifiers, basal conditions – strain 972, OD600, 24 h, no modulator, primary screen (AID 1090).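 Further: basal condition with compound alone and no growth modifier present; test concentration not given here.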 The following applies: S. pombe 972 growth, higher = more signal, called active from +8 up or from −8 down.
Experiment [14] in a line: budding yeast growth modifiers under rapamycin – strain BY4716, OD600, 96 h, primary screen (AID 1091). Further: test concentration not given here. The settings on record: S. cerevisiae BY4716 + rapamycin, higher = more signal, called active from +8 up or from −8 down.
Experiment [15] deals with Torsin-1A-interacting protein 2 (Homo sapiens) (UniProt Q8NFQ8). As to the kind of experiment: small molecules binding lysate-expressed LULL1 – cell lysate, human LULL1 lysate, 635/667 nm fluorescence, primary screen (AID 1092).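 Further: probe is lysate of COS7 cells overexpressing human LULL1; score merges per-feature 667 nm fluorescence with signal-to-noise.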 The following applies: small-molecule microarray, hLULL1 lysate binding, 635 nm fluorescence; higher = more signal.
Sequence of Torsin-1A-interacting protein 2 (Homo sapiens) (Q8NFQ8 whole entry, looked up): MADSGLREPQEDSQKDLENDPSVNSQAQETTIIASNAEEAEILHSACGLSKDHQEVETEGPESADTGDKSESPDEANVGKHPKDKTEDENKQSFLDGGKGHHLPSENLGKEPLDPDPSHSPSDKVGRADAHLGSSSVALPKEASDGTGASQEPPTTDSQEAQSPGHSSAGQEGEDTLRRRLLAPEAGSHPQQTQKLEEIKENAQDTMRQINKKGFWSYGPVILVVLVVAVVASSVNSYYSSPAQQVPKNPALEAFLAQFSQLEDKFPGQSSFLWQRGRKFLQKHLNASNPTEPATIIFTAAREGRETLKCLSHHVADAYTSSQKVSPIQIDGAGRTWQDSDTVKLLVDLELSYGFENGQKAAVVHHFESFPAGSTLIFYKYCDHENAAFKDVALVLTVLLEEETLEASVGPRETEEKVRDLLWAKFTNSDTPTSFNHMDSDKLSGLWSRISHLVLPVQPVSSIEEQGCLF
The nature of experiment [16]: optical density change of DRC41 E. coli – strain DRC41, OD650, 24 h, E. coli filamentation project, primary screen (AID 1093).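 Further: MC1000 strain lacking acrAB efflux and sulA so SOS filamentation is blocked; test concentration not given here.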 The following applies: E. coli DRC41 growth, higher = more signal, called active from +8 up or from −8 down.
Experiment [17] can be described thus: probe aLefty2 binding to arrayed compounds – biochemical, biotinylated probe, 635/667 nm fluorescence, primary screen (AID 1094).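 Further: score merges spot fluorescence near 667 nm with spot signal-to-noise ratio.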 The following applies: small-molecule microarray, higher = more signal.
Experiment [18] deals with Noggin (protein binding on small-molecule microarray). Briefly: small molecules binding Noggin protein – biochemical, 635/667 nm fluorescence, primary screen (AID 1095).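 Further: score merges 667 nm feature fluorescence with signal to noise over triplicate slides.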 The following applies: 635 nm fluorescence, higher = more signal.
For experiment [19], the target named is Neurogenic locus notch homolog protein 3 (Homo sapiens) (UniProt Q9UM47). Briefly: small molecules binding NOTCH3 protein – biochemical, 635/667 nm fluorescence, primary screen (AID 1096). The settings on record: small-molecule microarray, 635 nm fluorescence, higher = more signal.
Sequence of Neurogenic locus notch homolog protein 3 (Homo sapiens) (Q9UM47 whole entry, looked up): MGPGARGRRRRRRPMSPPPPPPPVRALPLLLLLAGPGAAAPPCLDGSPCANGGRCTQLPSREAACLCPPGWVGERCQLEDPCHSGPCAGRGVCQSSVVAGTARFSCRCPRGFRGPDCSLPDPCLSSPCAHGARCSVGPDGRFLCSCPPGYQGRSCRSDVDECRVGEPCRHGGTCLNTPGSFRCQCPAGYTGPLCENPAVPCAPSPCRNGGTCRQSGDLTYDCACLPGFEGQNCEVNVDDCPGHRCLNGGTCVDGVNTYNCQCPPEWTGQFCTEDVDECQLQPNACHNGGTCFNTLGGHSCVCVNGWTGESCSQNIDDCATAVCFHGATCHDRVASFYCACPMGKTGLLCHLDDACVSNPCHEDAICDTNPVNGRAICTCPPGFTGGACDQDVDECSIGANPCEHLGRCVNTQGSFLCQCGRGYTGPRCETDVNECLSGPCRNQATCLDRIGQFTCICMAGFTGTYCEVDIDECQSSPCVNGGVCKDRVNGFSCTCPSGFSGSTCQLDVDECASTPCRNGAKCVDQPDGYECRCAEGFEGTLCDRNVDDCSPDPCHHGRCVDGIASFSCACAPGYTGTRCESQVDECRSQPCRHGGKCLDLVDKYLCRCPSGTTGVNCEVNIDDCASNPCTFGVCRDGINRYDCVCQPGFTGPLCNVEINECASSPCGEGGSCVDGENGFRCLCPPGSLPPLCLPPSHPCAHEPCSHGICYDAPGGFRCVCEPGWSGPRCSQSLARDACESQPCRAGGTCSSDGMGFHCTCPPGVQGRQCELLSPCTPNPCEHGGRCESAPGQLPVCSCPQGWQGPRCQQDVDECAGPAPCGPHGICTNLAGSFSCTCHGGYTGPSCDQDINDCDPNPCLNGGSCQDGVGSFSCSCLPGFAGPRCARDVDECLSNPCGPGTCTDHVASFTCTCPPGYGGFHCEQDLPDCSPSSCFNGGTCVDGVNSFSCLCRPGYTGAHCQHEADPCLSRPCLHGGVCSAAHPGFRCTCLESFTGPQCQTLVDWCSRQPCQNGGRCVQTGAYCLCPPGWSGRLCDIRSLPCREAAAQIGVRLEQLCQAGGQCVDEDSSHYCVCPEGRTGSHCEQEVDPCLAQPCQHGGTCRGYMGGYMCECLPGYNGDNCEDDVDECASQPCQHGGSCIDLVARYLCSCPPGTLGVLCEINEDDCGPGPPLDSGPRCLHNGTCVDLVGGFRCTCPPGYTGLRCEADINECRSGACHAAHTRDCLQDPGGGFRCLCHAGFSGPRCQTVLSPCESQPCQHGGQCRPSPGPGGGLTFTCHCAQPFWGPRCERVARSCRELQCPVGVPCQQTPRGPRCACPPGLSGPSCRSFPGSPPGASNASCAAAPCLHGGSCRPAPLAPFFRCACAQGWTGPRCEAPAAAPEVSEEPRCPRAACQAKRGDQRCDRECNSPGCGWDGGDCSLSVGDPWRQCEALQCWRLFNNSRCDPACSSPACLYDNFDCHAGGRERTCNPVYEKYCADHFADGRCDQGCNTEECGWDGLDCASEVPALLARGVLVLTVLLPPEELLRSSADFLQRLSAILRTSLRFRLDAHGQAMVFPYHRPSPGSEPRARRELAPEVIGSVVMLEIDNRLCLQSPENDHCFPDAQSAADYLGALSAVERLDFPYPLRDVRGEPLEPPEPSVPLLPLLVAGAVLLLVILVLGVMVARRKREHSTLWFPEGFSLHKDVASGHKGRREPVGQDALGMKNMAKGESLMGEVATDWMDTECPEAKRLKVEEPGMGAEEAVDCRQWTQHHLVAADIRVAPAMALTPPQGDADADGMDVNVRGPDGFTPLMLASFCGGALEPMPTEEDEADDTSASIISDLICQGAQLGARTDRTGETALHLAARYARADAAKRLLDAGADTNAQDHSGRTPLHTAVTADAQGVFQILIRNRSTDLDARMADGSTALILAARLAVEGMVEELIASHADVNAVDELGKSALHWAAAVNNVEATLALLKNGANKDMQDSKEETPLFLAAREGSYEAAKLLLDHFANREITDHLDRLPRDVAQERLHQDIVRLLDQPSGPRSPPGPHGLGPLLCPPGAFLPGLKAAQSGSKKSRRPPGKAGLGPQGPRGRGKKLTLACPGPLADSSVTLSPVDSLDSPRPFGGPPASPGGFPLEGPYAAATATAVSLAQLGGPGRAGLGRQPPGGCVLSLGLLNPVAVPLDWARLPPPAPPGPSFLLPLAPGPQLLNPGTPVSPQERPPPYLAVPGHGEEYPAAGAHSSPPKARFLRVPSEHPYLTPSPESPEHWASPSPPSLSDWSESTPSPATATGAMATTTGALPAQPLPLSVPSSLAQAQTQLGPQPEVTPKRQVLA
Experiment [20] in a line: probe aEGFR binding to arrayed compounds – biochemical, biotinylated probe, 635/667 nm fluorescence, primary screen (AID 1097).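 Further: probe is a biotinylated anti-EGFR antibody binding compounds printed on slides; score combines fluorescence near 667 nm and signal to noise of each spot.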 The following applies: small-molecule microarray, higher = more signal.

The source made the active and inactive calls.

Regarding `COCCCNC(=O)[C@@]1(C)c2ccccc2C(=O)N(Cc2cc(C(F)(F)F)cc(C(F)(F)F)c2)[C@H]1c1ccc(CO)cc1`, the composite z-score in experiment [1] is 0.472; in experiment [2], -1.39; in experiment [3], -0.103; in [4], -0.635; in experiment [5], -0.664; in experiment [6], 1.59. Also, the composite z-score in experiment [7] is 0.738; in [9], -0.0412; in [10] it was -0.134; in experiment [11] it was 1.55; in experiment [15], 3.01; in experiment [17], -0.166. Also, the composite z-score in experiment [18] is -1.08; in [19] it was -0.134; in experiment [20], -0.26. Moreover, the z-score was -1.29 (inactive) in experiment [8]; -0.122 (inactive) in [12]; 0.585 (inactive) in [13]; -0.777 (inactive) in experiment [14]; 0.666 (inactive) in experiment [16].

For `COc1ccc(C#Cc2ccc3c(c2)[C@]2(C(=O)N3)[C@H](C(=O)NC[C@H](O)c3ccccc3)[C@H]3C(=O)O[C@H](c4ccccc4)[C@H](c4ccccc4)N3[C@@H]2c2ccccc2OCCO)cc1`, the composite z-score in experiment [1] is -0.185; in experiment [2], 0.324; in experiment [3], 0.0128; in experiment [4] it was 0.688; in experiment [5] it was 1.29; in experiment [6] it was 1.56. Further, the composite z-score in experiment [7] is 1.19; in experiment [9], 0.653; in experiment [10], -0.0994; in experiment [11], 1.54; in [15], 2.94; in experiment [17], 0.0179. The composite z-score was 1.4 in [18], 1.06 in [19] and -0.0192 in experiment [20]. Further, the z-score is 0.162 (inactive) in [8]; 2.23 (inactive) in [12]; 2.01 (inactive) in experiment [13]; 4.39 (inactive) in experiment [14]; 0.413 (inactive) in [16].

As for `COC(=O)[C@@]1(Cc2ccc(F)cc2)[C@H]2c3cc(C(=O)N(C)C)n(CCc4ccccn4)c3C[C@H]2CN1C(=O)c1ccccc1`, the composite z-score in experiment [1] turned out to be 0.681; in [2], 0.466; in experiment [3] it was 0.723; in experiment [4] it was 0.759; in experiment [5], 1.52; in [6], 0.183. Moreover, the composite z-score is 1.09 in experiment [7]; 2.35 in [9]; 0.178 in experiment [10]; 1.16 in experiment [11]; 3.94 in [15]; -0.0278 in experiment [17]. Further, the composite z-score in experiment [18] came to 0.259; in experiment [19], 0.861; in experiment [20], 0.709. Moreover, the z-score in experiment [8] is 1.98 (inactive); in experiment [12], 2.9 (inactive); in experiment [13] it was 0.423 (inactive); in [14], -0.616 (inactive); in experiment [16] it was 0.196 (inactive).

For `CC(=O)Nc1cc(Br)ccc1C(=O)O`, the composite z-score in experiment [1] is -0.135; in experiment [2], -0.387; in experiment [3], 0.0308; in [4], 0.239; in experiment [5], 0.425; in [6], 0.541. Further, the composite z-score in experiment [7] was 0.748; in experiment [9], 0.353; in experiment [10] it was -0.221; in experiment [11], 0.183; in [15], 1.33; in experiment [17] it was -0.0006. The composite z-score in experiment [18] is 0.201; in experiment [19] it was 0.482; in experiment [20], -0.156. The z-score in experiment [8] was 0.466 (inactive); in experiment [12] it was -0.0103 (inactive); in [13] it was 0.331 (inactive); in [14], 0.178 (inactive); in [16], -0.18 (inactive).

With `COC(=O)C[C@H]1O[C@]2(C(=O)N(Cc3ccccc3)c3ccc(NC(C)=O)cc32)[C@@H](C)[C@@H]1[Si](C)(C)c1ccc(OC)cc1`, the composite z-score in experiment [1] is -0.383; in experiment [2], -0.148; in experiment [3], -0.0543; in experiment [4], 0.489; in experiment [5], 1.12; in experiment [6], 0.264. The composite z-score was 0.882 in experiment [7]; 0.113 in experiment [9]; -0.273 in [10]; 0.994 in experiment [11]; 1.56 in experiment [15]; -0.082 in [17]. Further, the composite z-score in [18] was 1.09; in [19] it was 1.14; in experiment [20], -0.108. The z-score is -1.98 (inactive) in experiment [8]; 0.747 (inactive) in experiment [12]; 0.19 (inactive) in [13]; 2.53 (inactive) in [14]; 0.0208 (inactive) in experiment [16].

On to `[N-]=[N+]=Nc1ccccc1[C@H]1OC(c2ccc(OCCCO)cc2)=N[C@@]1(CCS(=O)(=O)c1ccccc1)C(=O)O`, for which the composite z-score in [1] came out at 1.13; in experiment [2] it was 0.298; in [3] it was 0.051; in experiment [4], 0.0993; in [5], 0.402; in experiment [6], 0.826. Also, the composite z-score was 0.67 in experiment [7]; 0.697 in experiment [9]; -0.189 in [10]; 0.164 in [11]; 3.2 in experiment [15]; 0.308 in [17]. Further, the composite z-score was -0.688 in [18], -0.0883 in [19] and -0.179 in experiment [20]. Besides, the z-score is 3.83 (inactive) in [8]; -0.775 (inactive) in experiment [12]; -3.52 (inactive) in [13]; -0.0047 (inactive) in [14]; 1.46 (inactive) in [16].
